According to PubChem BioAssay (Tox21):
Inconclusive results are not listed. Entries that show only a call come without a potency. The source made the active and inactive calls. Calls follow the shape of the dose curve; as a rule, active = well fitted cell-killing curve with a large enough effect in the repeat runs; inconclusive = weak or mixed curves, or effect the other way; inactive = flat fitted curve, though single readings scatter.
Potency is read from the fitted curve at half-maximal effect.

Assay: qHTS RealTime-Glo MT Cell Viability Assay in HEK293 cells - 32 hour (AID 1224868); also: nearly all actives have a fitted effect of over 50% in size
Conditions: RealTime-Glo luminescence; series mostly up to 76.8 µM
Source text: National Center for Advancing Translational Sciences [NCATS]
NIH Chemical Genomics Center [NCGC]
U.S. Environmental Protection Agency [EPA]
National Institutes of Environmental Health Sciences [NIEHS]
National Toxicology Program [NTP]
U.S. Food and Drug Administration [FDA]
Measure of cell viability is critical in the cell-base assay. Analysis of cell viability is necessary for the characterization of cell responses to cytotoxic drugs and environmental stress. A RealTime-Glo MT Cell Viability Assay to monitor cell viability in real time of continues cell culture during 40 hours of compound treatment was used to screen Tox21 10K library compounds in Hek293 cells. The RealTime-Glo MT Cell Viability Assay is a nonlytic, homogeneous, bioluminescent method to measure cell viability in real time using a simple, plate-based method. The assay involves adding NanoLuc luciferase and a cell-permeant prosubstrate to cells in culture. Viable cells reduce the proprietary prosubstrate to generate a substrate for NanoLuc luciferase. This substrate diffuses from cells into the surrounding culture medium, where it is rapidly used by the NanoLuc Enzyme to produce a luminescent signal. The signal correlates with the number of viable cells, making the assay well suited for cytotoxicity studies.
Tox21 Assay Protocol Summary:
The mixture of Hek293 cell suspension and reagents were dispensed at 600cells/6 ul/well in 1536-well tissue culture treated black solid bottom plates using a Multidrop dispenser. After the assay plates were incubated at a 37 C/5% CO2 incubator for 5 hours, 23 nL of compounds dissolved in DMSO, positive and negative controls was transferred to the assay plate by a pintool work station. The plates were incubated at 37 C for 40 hours. The luminescence intensity were measured at 0h, 8h, 16h, 24h, 32h and 40h time points using ViewLux plate reader during compound treatment.
For `CC(=O)Nc1cccc(N)c1`, the Potency was “inactive”.
For `C[Si](C)(C)O[Si](C)(C)O[Si](C)(C)C`, the Potency was “inactive”.
For `O=C(O)CCc1nc2ccccc2[nH]1`, the Potency was “inactive”.
For `CCCCCCCCC(=O)OCC(C)OC(=O)CCCCCCCC` (stereo not given), the Potency was “inactive”.
For `NC(=O)c1ccccc1C(N)=O`, the Potency was 31 µM (active).
In the case of `O=c1[nH]nc(-c2ccc([N+](=O)[O-])o2)o1`, the Potency is reported as “inactive”.
In the case of `CC1(C)C(=O)NC(=O)N1CO`, the Potency is reported as “inactive”.
In the case of `CCOc1cc(OCC)c(C(C)=O)cc1OCC`, the Potency is reported as 21.5 µM (active).
For `C=CC(C)CCC=C(C)C` (stereo not given), the Potency was “inactive”.
With `COc1cc(C)c(Cc2cnc(N)nc2N)cc1OC` the Potency was “inactive”.
With `CCCCCO` the Potency was “inactive”.
For `Nc1ccc(-c2ccc(F)cc2)cc1`, the Potency was “inactive”.
With `CCC[Si](OC)(OC)OC` the Potency was “inactive”.
For `CC(C)(C)N`, the Potency was “inactive”.
In the case of `O=C(O)c1ccccc1[N+](=O)[O-]`, the Potency is reported as “inactive”.
In the case of `Cc1ccc(NC=O)c(C)c1`, the Potency is reported as “inactive”.
In the case of `CC(O)CN` (stereo not given), the Potency is reported as “inactive”.
With `C=CC(O)CCCCC` (stereo not given) the Potency was “inactive”.
With `CC1(C)[C@@H]2CC[C@]3(C2)[C@@H]1C(=O)CCC3(C)C` the Potency was “inactive”.
In the case of `Cc1nc(C)c(C)nc1C`, the Potency is reported as “inactive”.
For `COc1ccc(/C=C/S(=O)(=O)NC(=O)c2ccc(C)cc2Cl)cc1`, the Potency was “inactive”.
In the case of `CCCC1CCOC(C)S1` (stereo not given), the Potency is reported as “inactive”.
With `O=C(O)c1c2ccccc2cc2ccccc12` the Potency was 43.5 µM (active).
In the case of `C=CC(=O)NC(C)(C)C`, the Potency is reported as “inactive”.
In the case of `Cc1cc(SC2=C(O)C[C@@](CCc3ccc(N)cc3)(C(C)C)OC2=O)c(C(C)(C)C)cc1CO`, the Potency is reported as “inactive”.
For `C1CCN(CN2CCCCC2)CC1`, the Potency was “inactive”.
With `CCc1cnc(C(=O)O)c(C(=O)O)c1` the Potency was “inactive”.
For `CCCCCCCCCCCCSCCOCCO`, the Potency was “inactive”.
For `OCCc1ccncc1`, the Potency was “inactive”.
For `CC(=O)OCC(=O)[C@@]1(O)CC[C@H]2[C@@H]3CCC4=CC(=O)C=C[C@]4(C)[C@@]3(F)[C@@H](O)C[C@@]21C`, the Potency was “inactive”.
In the case of `CCCCCCCCCCCCSC#N`, the Potency is reported as “inactive”.
With `CC/C=C\CCO` the Potency was “inactive”.
With `Cc1cc(C)n(CO)n1` the Potency was “inactive”.
For `CNc1ccccc1`, the Potency was “inactive”.
With `Oc1ccc(Oc2ccccc2)cc1` the Potency was 16.5 µM (active).
In the case of `CCCC1CCCC(=O)O1` (stereo not given), the Potency is reported as “inactive”.
In the case of `COC(=O)c1cc(Cl)ccc1[N+](=O)[O-]`, the Potency is reported as “inactive”.
With `CC(C)(O)C(=O)O` the Potency was “inactive”.
With `O=P(c1ccccc1)(c1ccccc1)c1ccccc1` the Potency was “inactive”.
In the case of `CC(C)NC(=O)c1ccccc1N`, the Potency is reported as “inactive”.
